The list is not random: actives were taken first. Their share in the collection is about 12%.
JMJD2A Tudor inh – JMJD2A Tudor domain (human) inhibition. O75164. AlphaScreen JMJD2A-Tudor / H3K4me3 peptide binding. Potency, µM (titrated, usually from 114 µM), most hits filed as inhibitors. actives 4.4% (n = 390,000). AID 504339; also: nearly all actives have a fitted effect of over 50% in size
G9a inh – G9a (human) methyltransferase inhibition. Q96KQ7. G9a H3K9 monomethylation, AlphaScreen, 2 h. Potency, µM (highest dose often 102 µM), usual class: inhibitors. actives 8.8% (n = 350,000). AID 504332; also: nearly all actives have a fitted effect of over 75% in size
Target sequence (Q96KQ7 913-1193 limits assumed): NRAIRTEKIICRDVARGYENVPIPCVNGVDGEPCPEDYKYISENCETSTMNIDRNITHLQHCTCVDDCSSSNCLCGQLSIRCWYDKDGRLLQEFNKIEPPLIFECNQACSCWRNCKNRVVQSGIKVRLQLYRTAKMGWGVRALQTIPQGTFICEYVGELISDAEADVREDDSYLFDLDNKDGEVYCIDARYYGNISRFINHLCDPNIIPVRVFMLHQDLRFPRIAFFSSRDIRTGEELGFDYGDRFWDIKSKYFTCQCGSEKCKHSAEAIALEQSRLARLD
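G9a (20 nM) preincubated 15 min RT with compounds, then 500 nM biotinylated H3K9 peptide and 20 uM SAM added; 2 h RT reaction. Monomethyl-H3K9 product detected by AlphaScreen with anti-H3K9me1 antibody, streptavidin donor and anti-rabbit IgG acceptor beads.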
BAZ2B block – inhibitors of human BAZ2B bromodomain; actives 4.4% (n = 360,000); AlphaScreen BAZ2B-H3K14Ac peptide displacement; Potency, µM (highest dose often 114 µM), actives largely listed as inhibitors; AID 504333; also: nearly all actives have a fitted effect of over 60% in size
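Compounds, titrated to a top concentration of 110 uM, were incubated 30 min at room temperature with preformed BAZ2B/acetyl-K14 H3 peptide complex (50 nM each). Proximity signal was measured by AlphaScreen after 20 min with beads.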
HP1b chromo inh – HP1-beta chromodomain-methylated histone interaction inhibition. AlphaScreen HP1-beta / biotin-H3K9me3 peptide binding. Potency, µM (doses to about 114 µM), usual class: inhibitors. actives 0.56% (n = 390,000); also: nearly all actives have a fitted effect of over 70% in size
Target sequence (P83916 whole entry, looked up): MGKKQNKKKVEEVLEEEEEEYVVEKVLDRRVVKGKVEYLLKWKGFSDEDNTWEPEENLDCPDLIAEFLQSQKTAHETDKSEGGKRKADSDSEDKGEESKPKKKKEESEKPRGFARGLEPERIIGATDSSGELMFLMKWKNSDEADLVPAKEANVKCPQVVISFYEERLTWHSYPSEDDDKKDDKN
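AlphaScreen: HP1-beta (50 nM) preformed 30 min with biotin-H3(1-18)K9me3 peptide (50 nM) in PBS pH 7.4, 0.01% Tween-20. Compound added for 30 min at RT, then streptavidin donor/nickel chelate acceptor beads (10 ug/mL) for 30 min.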
Sfp inh – Sfp phosphopantetheinyl transferase inhibition | actives 3.5% (n = 310,000) | Potency, µM, usual class: inhibitors | Q9F4F7 | Biochemical Sfp PPTase activity, qHTS;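 also: the enzyme is Sfp with the accession as filed and its product quenches rhodamine fluorescence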
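Fluorescence-quenching assay: 15 nM Sfp-PPTase preincubated 15 min at room temperature with compound, then 5 uM rhodamine-CoA and 12.5 uM BHQ-2-labelled YbbR peptide added. Fluorescence (ex 525/em 598 nm) read at start and after 30 min; difference gives rate.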
TDP1 inh – blocks human tyrosyl-DNA phosphodiesterase 1. actives 0.28% (n = 350,000). Potency, µM (titrated, usually from 130 µM), most hits filed as inhibitors. Q9NUW8. recombinant TDP1, AlphaScreen DNA substrate cleavage; also: nearly all actives have a fitted effect of over 40% in size
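Compounds were preincubated with Tdp1 (1 nM final) for 15 min at room temperature before substrate (15 nM final) started a 5 min reaction; beads (10 ug/ml final) were then added for 10 min before AlphaScreen detection.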
Each line names hits and unclear results; the compound was inactive in the other large screens. Calls follow the shape of the dose curve; as a rule, active = well fitted curve in the direction sought with a large enough effect; inconclusive = small, poorly fitted or top-dose-only effect, or another doubt; inactive = no such curve, though single readings can be large; an effect the other way counts as inactive or inconclusive.

Cc1csc(NC(=O)Cn2nc(C)c([N+](=O)[O-])c2C)n1	none
COCCN(Cc1cc2c(C)cc(C)cc2nc1Cl)C(=O)c1ccccc1F	none
O=C(CC1C(=O)Nc2ccccc2N1CC(=O)N1CCCC1)Nc1ccc(Br)cc1 (stereo not given)	G9a inh 0.28µM (no result: Sfp inh)
O=C(CC1C(=O)NCCN1Cc1cccc(Oc2ccccc2)c1)NCCn1cccn1 (stereo not given)	none
CCOCc1cnc(C)nc1NCC(=O)c1c(C)n(C)c2ccc(OC)cc12	G9a inh 14µM, BAZ2B block 50µM
COc1ccc(CNC(=O)C2Cc3cc(S(=O)(=O)N4CCCC4)ccc3N2C(C)=O)c(OC)c1 (stereo not given)	G9a inh 22.4µM, BAZ2B block inconclusive
COc1ccc(N2CCN(CCNC(=O)Nc3ccc([N+](=O)[O-])cc3OC)CC2)cc1	JMJD2A Tudor inh 50.1µM, G9a inh 44.7µM, BAZ2B block inconclusive, HP1b chromo inh inconclusive (no result: TDP1 inh)
COC(=O)[C@@]12CCCCN1[C@H](c1ccc(SC3CCCCC3)cc1)[C@@H]1C(=O)N(C)C(=O)[C@@H]12	none (no result: Sfp inh)
CCc1nn(CC(=O)NCc2ccc(C)cc2)c(=O)c2cc3occc3n12	none (no result: Sfp inh)
Cc1cc(C(=O)OCC(=O)Nc2cccc(S(=O)(=O)N(C)C)c2)c2ccccc2n1	none
CCOc1cc(CNCc2cc(OC)cc(OC)c2)ccc1OC	JMJD2A Tudor inh 1µM, G9a inh 40µM, BAZ2B block inconclusive, HP1b chromo inh inconclusive (no result: TDP1 inh)
Cc1ccc2c(c1)cc(C(=O)N[C@@H](Cc1ccccc1)C(=O)O)n2C	none (no result: TDP1 inh)
O=C(Cc1cccs1)Nc1cccc(-c2nc3cc4ccccc4cc3[nH]2)c1	none
CCc1nnc(NS(=O)(=O)c2ccc(NC(=O)/C=C/c3ccc(F)cc3)cc2)s1	G9a inh 56µM
COc1ccc(C(C)NC(=S)NC2CCCC2)cc1OC (stereo not given)	G9a inh 17.8µM
COC(=O)C1=C2SC(C)C(=O)N2C(N)=C(C#N)C1c1cc(OC)c(OC)c(OC)c1 (stereo not given)	G9a inh inconclusive, Sfp inh 35µM
CCOC(=O)c1sc(N)c(C(=O)OC)c1C	none
Cc1ccc(OCC(=O)NCCCNC(=O)COc2ccc(C)cc2)cc1	G9a inh 35µM
COC(=O)/C=C1/SC(=NC(=O)c2ccc(OC)cc2)NC1=O	BAZ2B block inconclusive
Cc1nc(N=Nc2cc(S(=O)(=O)O)ccc2S(=O)(=O)O)c(COP(=O)(O)O)c(C=O)c1O	TDP1 inh 5µM (no result: JMJD2A Tudor inh, G9a inh, BAZ2B block, HP1b chromo inh)
CCn1c(N)c(C(=O)COC(=O)CCc2nc3ccccc3c(=O)[nH]2)c(=O)[nH]c1=O	G9a inh inconclusive (no result: Sfp inh)
CCN1CCCC1CNCc1ccc(OCc2ccc(Cl)nc2)c(OC)c1 (stereo not given)	G9a inh inconclusive (no result: TDP1 inh)
Cc1cccc(C(=O)N/C(=C\c2ccc(C)o2)C(=O)O)c1	G9a inh inconclusive
CC(C(=O)Nc1ccc(O)cc1C(=O)O)N1C(=O)/C(=C\c2cccs2)SC1=S (stereo not given)	JMJD2A Tudor inh 45µM, G9a inh 7.9µM, BAZ2B block 50µM, HP1b chromo inh inconclusive, Sfp inh 22µM
CCOC(=O)c1ccc(NC(=O)c2cc3sccc3n2Cc2ccc(Cl)cc2)cc1	none (no result: Sfp inh)
COc1ccc2c(c1)c(=O)oc1cc(O)ccc12	none
CC(=O)c1sc(NC(=O)c2ccc(COc3ccccc3Cl)o2)nc1C	none (no result: TDP1 inh)
Cc1csc(NC(=O)C2CCCC2)n1	G9a inh 39.8µM, Sfp inh 79.4µM
OC(COCc1cccs1)CN1CCN(c2cccc(Cl)c2)CC1 (stereo not given)	JMJD2A Tudor inh 2.8µM, G9a inh 10µM, BAZ2B block 50µM, HP1b chromo inh inconclusive, Sfp inh inconclusive
Cc1ccc(NC(=O)CS(=O)c2ccccc2N)c(C)c1 (stereo not given)	G9a inh 40µM (no result: TDP1 inh)
COc1ccc(C2C(C(=O)c3sc(C)nc3C)=C(O)C(=O)N2CCCn2ccnc2)cc1 (stereo not given)	none (no result: G9a inh, BAZ2B block, Sfp inh, TDP1 inh)
O=C(CBr)N1CCc2ccccc2C(c2ccccc2)C1 (stereo not given)	G9a inh 32µM, Sfp inh 32µM (no result: TDP1 inh)
Cc1ccc(C2C3=C(CC(C)(C)CC3=O)N=C3c4ccccc4C(=O)C32)cc1 (stereo not given)	JMJD2A Tudor inh 45µM, G9a inh 5µM, BAZ2B block 16µM, HP1b chromo inh inconclusive
CCN(c1ccccc1)S(=O)(=O)c1cc(C(=O)OC(C)C(=O)Nc2ccc3c(c2)OCCO3)ccc1C (stereo not given)	JMJD2A Tudor inh inconclusive, G9a inh 40µM, BAZ2B block inconclusive (no result: TDP1 inh)
CC(=O)Nc1ccc(S(=O)(=O)N(CCCN2CCOCC2)Cc2cccs2)cc1	JMJD2A Tudor inh 45µM, G9a inh 40µM, BAZ2B block 79µM
O=C1CCCCCN1Sc1ccccc1	G9a inh 10µM, Sfp inh 25µM
COc1ccccc1C(=O)NC(=S)Nc1cccnc1Cl	G9a inh 10µM, HP1b chromo inh inconclusive, Sfp inh 45µM
CCCC[C@H]1COCCS(=O)(=O)N1Cc1ccc(Br)cc1	none (no result: TDP1 inh)
CC1=NN(C(N)=S)C(=O)C1N=Nc1ccc(F)cc1 (stereo not given)	G9a inh inconclusive (no result: TDP1 inh)
O=C(CCCN1C(=O)C(c2ccccc2)Oc2cccnc21)Nc1ccccc1C(F)(F)F (stereo not given)	none (no result: Sfp inh)
CC1(C)c2ccccc2N2CCC(=O)NC21/C=C/c1ccco1 (stereo not given)	G9a inh 40µM, BAZ2B block inconclusive, Sfp inh 40µM
COc1ccc(-c2n[nH]c(=S)n2Cc2ccccc2)cc1	JMJD2A Tudor inh 25µM (no result: G9a inh, TDP1 inh)
CC(=O)c1sc(NC(=O)C2CCCN2S(=O)(=O)c2ccccc2F)nc1C (stereo not given)	none (no result: Sfp inh)
CCc1cc2c(cc3c(=O)n(CC(=O)N4CCN(c5cccc(C)c5C)CC4)nc(CC)n32)s1	none (no result: Sfp inh)
COc1ccc(NC2CCCN(C(=O)CCC(=O)c3ccc(F)cc3)C2)cc1 (stereo not given)	JMJD2A Tudor inh inconclusive, BAZ2B block 40µM (no result: G9a inh, TDP1 inh)
COc1cccc(Cn2c(=O)cnc3cnc(N(C)C)nc32)c1	none (no result: JMJD2A Tudor inh, BAZ2B block, HP1b chromo inh, TDP1 inh)
CCOC(=O)c1cc(-c2ccc(C)cc2)n(CCC(=O)NCCc2ccc(C)cc2)c1C	none (no result: Sfp inh)
O=c1[nH]c(=O)n(C2CC(O)C(CO)O2)cc1Br (stereo not given)	JMJD2A Tudor inh 79µM (no result: G9a inh, BAZ2B block, Sfp inh, TDP1 inh)
Cc1cc(C)c[n+](-c2[nH]c(=O)sc2/C=N/N=C(\N)[S-])c1	G9a inh 40µM, BAZ2B block inconclusive, Sfp inh 25µM
COc1ccc(CNc2cc(C)nc3ccc(OC)cc23)cc1	G9a inh 35.5µM
COc1ccc(CNCC(O)COc2ccc(C(C)(C)c3ccccc3)cc2)cc1 (stereo not given)	JMJD2A Tudor inh 10µM, BAZ2B block 40µM, HP1b chromo inh inconclusive, Sfp inh 56µM (no result: TDP1 inh)
CO[C@@H]1/C=C\CC(=O)N2CCC[C@@H]2C(=O)OC[C@@H](C)C(=O)OC[C@H]1C	none (no result: JMJD2A Tudor inh, G9a inh, BAZ2B block, HP1b chromo inh)
C#CCCCO/N=C1/[C@H]2O[C@@H]2[C@@H](O)[C@H]2[C@H]1CCn1c(=O)n([C@@H](CC)c3ccccc3)c(=O)n12	none (no result: JMJD2A Tudor inh, G9a inh, BAZ2B block, HP1b chromo inh)
O=C(O)Cn1c(C(=O)Nc2nc(-c3ccccc3Cl)cs2)cc2ccccc21	none (no result: JMJD2A Tudor inh, BAZ2B block, HP1b chromo inh)
